Compound activity (PubChem)
A selection: hits, their analogues and other compounds. The true share with any hit is near 7.9%.
HT1080 IDH1KD tx – HT-1080 IDH1 knockdown cell toxicity (counter line); HT-1080 IDH1 knockdown viability, ATP luminescence, 48 h; Potency, µM (top dose mostly 46.1 µM), most hits filed as cytotoxic; actives 2% (n = 360,000)
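% activity derives from luminescence (CellTiter-Glo), normalised to DMSO and no-cell wells. HT-1080-IDH1KD cells, 750/well, had 48 h compound exposure at 37 °C.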
MCF10A rereplic – inducers of DNA re-replication in MCF 10A breast cells | actives 2.9% (n = 350,000) | MCF 10A DNA re-replication, Hoechst nuclear intensity, 48 h | AID 624296 | Potency, µM (top dose mostly 46.1 µM), usual class: activators; note: nearly all actives have a fitted effect of over 50% in size
KB-V1 cytotox – KB-V1 MDR subline cytotoxicity. KB-V1 MDR cells viability, CellTiter-Glo, 72 h. Potency, µM (top dose mostly 46.1 µM), most hits filed as cytotoxic. actives 3.4% (n = 400,000); note: nearly all actives have a fitted effect of over 60% in size
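Readout: CellTiter-Glo luminescence, 10 min after addition. Cells: KB-V1 MDR subline, 72 h at 37 degrees C with compound. Analysis: corrected, normalized data fitted to concentration-effect curves.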
HT1080-NT tox – kills 2HG-producing HT-1080-NT fibrosarcoma cells | actives 1.6% (n = 360,000) | Potency, µM (top dose mostly 46.1 µM), most hits filed as cytotoxic | HT-1080-NT fibrosarcoma viability, CellTiter-Glo ATP luminescence, 48 h;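 note: NT is the 2HG producing partner of a matched IDH1 knockdown line; nearly all actives have a fitted effect of over 55% in size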
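Luminescent CellTiter-Glo readout after 48 hours of compound exposure at 37 degrees C defined viability of HT-1080-NT cells. Activity was normalized to DMSO wells and cell-free media wells; concentration-response curves were fitted and assigned curve classes.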
SW480 rereplic – DNA re-replication induction in SW480 cells; Potency, µM (series often up to 46.1 µM), usual class: activators; SW480 DNA re-replication, Hoechst DNA content imaging, 48 h; actives 1.8% (n = 340,000); AID 624297; note: nearly all actives have a fitted effect of over 55% in size
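DNA re-replication was detected as more nuclei of elevated Hoechst intensity after 48 hr exposure to compound (23 nL pinned per well of 250 cells).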
KB-3-1 tox – kills parental KB-3-1 adenocarcinoma cells; KB-3-1 viability, CellTiter-Glo ATP luminescence, 72 h; Potency, µM (top dose mostly 46.1 µM), hits mostly cytotoxic; actives 1.4% (n = 400,000); AID 1347075; note: nearly all actives have a fitted effect of over 60% in size
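Luminescent ATP read-out (CellTiter-Glo) measures survival of drug-naive KB-3-1 cells after 72 h compound exposure at 37 °C. Titration series was screened from lowest to highest concentration, with DMSO vehicle plates as background controls.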
Numbers stand for hits; - = inactive; ? = inconclusive; . = no result given; [ ] = dose if it differs, or a comment. Calls come from the whole dose curve; as a rule, active = well fitted curve in the direction sought with a large enough effect; inconclusive = small, poorly fitted or top-dose-only effect, or another doubt; inactive = no such curve, though single readings can be large; an effect the other way counts as inactive or inconclusive.

SMILES	HT1080 IDH1KD tx	MCF10A rereplic	KB-V1 cytotox	HT1080-NT tox	SW480 rereplic	KB-3-1 tox
O=c1ccncn1C1OC(CO)C(O)C1O (stereo unspecified)	-	-	-	-	-	-
Cc1ccc(-n2ncc3c(NCCC4=CCCCC4)ncnc32)cc1C	.	.	-	.	.	-
Cc1cc(Br)c(Oc2cc(NN3CCCCC3)c([N+](=O)[O-])cc2[N+](=O)[O-])c(Br)c1	-	-	-	-	-	-
Clc1ccc(COn2c(-c3ccc(Cl)cc3)nc3ccccc32)cc1	-	16µM	18µM	-	?	-
O=C(CN1CCN(c2ccccc2Cl)CC1)NC1CCCc2ccccc21 (stereo unspecified)	-	-	9.2µM	-	?	?
O=C(CCc1ccc(S(=O)(=O)NCc2ccccc2)cc1)NCc1ccco1	-	-	20.6µM	-	-	-
CCN1CCN(CCNC(=O)c2ccc(/C=C3\Sc4ccccc4N(Cc4ccccc4F)C3=O)cc2)CC1	20.6µM	13µM	?	16.4µM	18.4µM	-
Cc1ccc(N2C(=O)c3cccc4c(N)ccc(c34)C2=O)c2cccnc12	0.0073µM	?	0.581µM	0.0206µM	?	?
CCC(Sc1nc2ccc(C)cc2[nH]1)C(=O)O (stereo unspecified)	-	-	-	-	-	-
O=C(CCCSc1nc2ccccc2[nH]1)N1CCN(c2ccccc2)CC1	-	-	-	-	-	-
Cc1ccc(C2(CCNCc3ccc(N(C)C)cc3)CCOC(C(C)C)C2)cc1 (stereo unspecified)	18µM	?	?	23µM	?	?
Cc1nn(-c2ccccc2)c(Cl)c1/C=N/Nc1nc2ccccc2[nH]1	?	7.31µM	?	?	?	?
CN(C)Cc1nc2c(c(=O)[nH]1)C1(CCCCC1)Cc1ccccc1-2	-	?	-	-	-	-
CC(=O)NC/C(C)=N\Nc1ccc([N+](=O)[O-])cc1	3.7µM	-	-	4.6µM	-	?
Cc1cccc2[nH]c3c(N4CCN(C(=O)c5ccco5)CC4)ncnc3c12	-	-	?	-	-	-
O=C(OC[C@H]1O[C@@H](OC(=O)c2cc(O)c(O)c(OC(=O)c3cc(O)c(O)c(O)c3)c2)[C@H](OC(=O)c2cc(O)c(O)c(OC(=O)c3cc(O)c(O)c(O)c3)c2)[C@@H](OC(=O)c2cc(O)c(O)c(OC(=O)c3cc(O)c(O)c(O)c3)c2)[C@@H]1OC(=O)c1cc(O)c(O)c(OC(=O)c2cc(O)c(O)c(O)c2)c1)c1cc(O)c(O)c(OC(=O)c2cc(O)c(O)c(O)c2)c1	?	.	.	11µM	.	.
CC(OC(=O)c1ccc(Cl)cc1)C(=O)NCC1CCCCC1 (stereo unspecified)	-	-	-	-[9.24 µM]	-	-
O=C(/C=C/c1ccccc1)CC(=O)c1ccccc1O	-	13µM	?	-	?	-
COc1nc(Nc2ccc([N+](=O)[O-])cc2)nc(NC(C)C)n1	-	-	12µM	-	-	-
Cc1cnc(Nc2nc3ccccc3o2)nc1C(=O)Nc1cccc(C(F)(F)F)c1	-	?	14.6µM	-	?	16.4µM
CCc1ccc(OCC(=O)NC(NC(=S)Nc2ccccc2OC)C(Cl)(Cl)Cl)cc1 (stereo unspecified)	-	?	?	-	-	?
COC(=O)c1ccc(N2CCN(C)CC2)c(NC(=O)c2cc3ccccc3o2)c1	-	-	3.3µM	-	-	-
COC(=O)c1cc(OC)c(OC)cc1NC(=O)C(C)Sc1ccc(C)cc1 (stereo unspecified)	-	3.7µM	?	-	-	-
CC(C)(C)c1ccc(OCCCNCc2ccccc2)cc1	-	23.1µM	-	-	23.1µM	?
C=CCNc1sc(C(=O)c2ccc(C)cc2)c(N)c1C#N	-	?	-	-	-	-
SMILES	HT1080 IDH1KD tx	MCF10A rereplic	KB-V1 cytotox	HT1080-NT tox	SW480 rereplic	KB-3-1 tox
CCN1CCN(Cc2ccc(NC(=O)c3ccc(C)c(NC(=O)c4c[nH]c5cc(C(F)(F)F)ccc5c4=O)c3)cc2C(F)(F)F)CC1	3.3µM	12µM	?	3.3µM	1.8µM	2.3µM
C=CCNC(=O)/C(=C\c1ccco1)NC(=O)c1ccco1	-	-	-	-	-	-
Cc1cccc(Nc2c3c(nc4ccccc24)CCC3)c1	21µM	-	?	15µM	-	?
CC(=N/O)/C(C)=N\NC(=O)c1ccccn1	-	-	-	-	-	-
O=C(CSc1nc(-c2ccccc2)c(-c2ccccc2)o1)Nc1nnc(-c2ccccc2)s1	-	-	7.3µM	-	-	-
CC1CCCCN1CCCNC(=O)c1ccc2nc(N3CCCCC3)sc2c1 (stereo unspecified)	-	-	-	-	-	-
Cc1ccc2nc3c(c(Nc4ccc(O)cc4)c2c1)CCC3	-	?	-	-	?	-
CC(C)Nc1oc(Cc2cccc3ccccc23)nc1C#N	-	-	16µM	-	-	-
O=C(OCC(=O)N1CCc2ccccc2C1)c1ccc(O)cc1	-	-	-	-	-	-
CSc1nc2ccc(S(=O)(=O)N3CCCCC3)cc2s1	-	-	?	-	-	?
CCCN(CC(=O)Nc1ccccc1OC)C(=O)Cc1ccc2c(c1)CCC2	-	-	?	-	-	-
CCOC(=O)c1c(C)[nH]c(C)c1S(=O)(=O)N1CCC(C(=O)NCc2ccc(N(C)C)cc2)CC1	.	.	-	.	.	-
O=C(NCCc1ccncc1)c1ccc2nc(Cc3cccc(Cl)c3)oc2c1	-	?	.	-	-	.
Nc1nc2ccc(-c3nc4ccccc4o3)cc2s1	-	?	1µM	-	-	5.8µM
Nc1nc(N)c2cc(S(=O)(=O)c3cccc(C(F)(F)F)c3)ccc2n1	10µM	.	?	13µM	.	?
COc1ccccc1C(=O)N1CCC(C(=O)c2ccc(F)cc2)CC1	-	-	9.2µM	-	-	-
O=C(CCCn1c(=O)c2sccc2n(CC(=O)NCc2ccco2)c1=O)NCc1ccco1	-	-	-	-	-	-
CC(C)C(=O)Nc1ccc(C(=O)c2ccccc2)cc1	-	-	13µM	-	-	-
CCc1ccc(CSc2nc(-c3ccccc3OC)nc3c2Cc2c(CO)cnc(C)c2O3)cc1	.	.	-	.	.	-
COc1cccc(C2C(C(=O)Nc3ccccc3OC)=C(C)Nc3nc(-c4ccco4)nn32)c1 (stereo unspecified)	.	.	-	.	.	-
COCCCNc1nc(SCc2ccccc2)nc2sc3c(c12)CCC3	-	-[0.0737 µM]	-	-	?	-
COc1ccc(-c2ccc3oc(-c4ccsc4)cc(=O)c3c2)cc1F	-	-	?	-	-	-
Cc1ccc2cccc(O)c2n1	.	.	-	.	.	-
CC(C)Cc1cc(CN2CCC(CO)(Cc3cccc(C(F)(F)F)c3)CC2)[nH]n1	?	-	-	?	?	?
O=C(NCc1ccco1)c1cc2ccc(O)cc2oc1=O	?	5.8µM	-	?	?	?
CCSc1nc2ccccc2n1C(=O)/C=C/c1ccc(OC)c(OC)c1	5.8µM	4.11µM	?	8.2µM	5.8µM	?
C/C(=N/NC(=O)c1cccs1)c1ccc(NC(=O)COc2ccc(Cl)cc2)cc1	-	5.2µM	-	-	?	?
CCCCNC(=O)C1=CC(c2ccc3c(c2)OCO3)=NS(=O)(=O)N1C	.	.	-	.	.	-
